For 56 compounds, Potency and cell number change results are on record in PubChem BioAssay AID2685 (National Center for Advancing Translational Sciences (NCATS), 2010).

Screen size: about 320,000 compounds; about 2,100 (0.66%) were called active. Roughly 53% stayed inconclusive and do not appear here. This is one part of a sample in which actives are shown more often than they occur. Calls come from the whole dose curve; as a rule, active = well fitted inhibition curve with a large enough effect in the signal ratio, with a control signal flat (not every such curve was filed as active); inconclusive = small, poorly fitted or top-dose-only effect, or effect the other way, or a change in a side signal; inactive = flat fitted curve, though single readings scatter; the % refers to the signal ratio.
Potency is the fitted concentration of half-maximal effect.

This test is described as follows: qHTS Assay for Lipid Storage Modulators in Drosophila S3 Cells.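 For cell number change: cells counted by Cell Tracker Red CMTPX staining in the red channel.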 Conditions: BODIPY lipid droplet fluorescence, 18-24 h, cells fed with added oleic acid; cell number change: measured here: cell count max response; series mostly up to 46.1 µM. An outline of the steps:
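Laser-scanning cytometry quantifies lipid droplet accumulation (500–530 nm total intensity; droplet/cell object ratio) in oleic acid-fed (400 uM added) Drosophila S3 cells treated with a concentration series. 20 uM Triacsin C defined 100% inhibition.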
In the case of `CCOc1cccc(CNCCO)c1OCc1ccc(Cl)cc1`, the Potency entry was “inactive” and the cell number change was determined as -0.0822%.
The corresponding values for `CC(CNC(=O)Cn1ccc2cc(S(=O)(=O)N3CCCC3)ccc21)c1ccccc1` (configuration not stated) are “inactive” and 5.34%.
The corresponding values for `O=C(N/N=C/C=C/c1ccc([N+](=O)[O-])cc1)C1COc2ccccc2O1` (configuration not stated) are “inactive” and -22.4%.
Regarding `CC(C)C(=O)Nc1cc(=O)[nH]c2ncnn12`, the Potency is 5.8 µM (active) and the cell number change is -10.1%.
The corresponding values for `Nc1ncc(Br)cc1S(=O)(=O)NC1CCCCC1` are “inactive” and 6.11%.
Take `Cc1cc(C)n(CC(O)CN2C(=O)NC(C)(C)C2=O)n1` (configuration not stated): the Potency entry is “inactive” and the cell number change was 7.08%.
Take `COCC(C)NS(=O)(=O)c1ccc(C(=O)NCCCn2ccc3ccccc32)cc1` (configuration not stated): the Potency result was “inactive” and the cell number change was found to be -2.38%.
Consider `CCN(CC(=O)NC1CCCC1)S(=O)(=O)c1ccc(C)cc1`, for which the Potency entry is “inactive”.
With `C=C(c1ccccc1)c1ccc(N(C)C)cc1`, the Potency result was “inactive” and the cell number change turned out to be 1.48%.
The corresponding values for `O=C(O)CCC(=O)Nc1ccc(OCC2CCCO2)cc1` (configuration not stated) are “inactive” and 20.5%.
The corresponding values for `Cc1[nH]n(-c2ccccc2)c(=O)c1N=Nc1ccc(C(N)=O)cc1` are “inactive” and 15.5%.
The corresponding values for `CC1(C)C([N+](=O)[O-])C(c2ccc(F)cc2)NC(c2ccc(F)cc2)C1[N+](=O)[O-]` (configuration not stated) are “inactive” and 2.48%.
As to `c1ccc(OCc2nc3c4c(ncn3n2)-c2ccccc2CC42CCCC2)cc1`, the Potency entry is “inactive” and the cell number change is -10.9%.
The corresponding values for `CCCn1c(NC(=O)c2ccc([N+](=O)[O-])o2)nc2ccccc21` are 6.51 µM (active) and -9.34%.
The corresponding values for `COc1ccc(/C=C2\CCc3ccccc3C2=O)cc1O` are “inactive” and -1.8%.
`COc1ccccc1/C=C/C1C(C(=O)OCC(C)C)=C(C)N=C2SCCC(=O)N21` (configuration not stated): the Potency entry is “inactive” and the cell number change was 9.42%.
Regarding `Nc1nc(N2CCN(C(=O)c3ccco3)CC2)nc2ccccc12`, the Potency result is “inactive” and the cell number change came out at 7.42%.
Consider `CC1CCCCN1C(=O)Cn1c(=O)n(CCC(=O)NCc2ccco2)c(=O)c2sccc21` (configuration not stated), for which the Potency result was “inactive” and the cell number change turned out to be -5.81%.
On to `CNC(=O)c1ccc(NC(=O)CC23CC4CC(CC(C4)C2)C3)cc1`, for which the Potency entry was “inactive” and the cell number change turned out to be 12.8%.
With `CCOC(=O)CSc1nc2ccccc2c(=O)n1CC1CCCO1` (configuration not stated), the Potency result is “inactive” and the cell number change came to 0.196%.
The corresponding values for `COc1ccc(NC(=O)CCn2c(=O)c3cccn3c3ccccc32)cc1` are “inactive” and -20.6%.
The corresponding values for `Cc1cccc(CSc2nnc([C@@H]3CCCN3C(=O)OC(C)(C)C)o2)c1` are “inactive” and 6.08%.
`Cc1ccc(NC(=O)c2sc3nc4c(c(-c5ccco5)c3c2N)CCC4)cc1`: the Potency result was “inactive” and the cell number change is -11.1%.
Take `Cc1ccc(NC(=O)CC(C)CC2=NS(=O)(=O)c3ccccc3N2)cc1` (configuration not stated): the Potency entry was “inactive” and the cell number change was 4.79%.
In the case of `COC(=O)c1ccc2c(=O)n(CCCCCC(=O)O)c(=S)[nH]c2c1`, the Potency entry is “inactive” and the cell number change was 9.06%.
Take `Cc1cc(C(=O)CCC(=O)Nc2ncccc2O)c(C)s1`: the Potency result is “inactive” and the cell number change was determined as 23.7%.
Regarding `CN(C)S(=O)(=O)c1ccc(C(=O)NCCSc2ccc(Br)cc2)cc1`, the Potency result is “inactive” and the cell number change is 20%.
Regarding `CCc1ccc(NS(=O)(=O)c2cccs2)cc1`, the Potency result is “inactive”.
On to `Cc1ccc2occ(/C=N/NC(=O)c3ccccc3O)c(=O)c2c1`, for which the Potency entry is “inactive” and the cell number change was found to be 1.16%.
As for `O=C(O)CN1C(=O)NC2(CCCc3ccccc32)C1=O` (configuration not stated), the Potency entry is “inactive” and the cell number change was found to be 8.55%.
The corresponding values for `O=c1[nH]c(C2CCCN(S(=O)(=O)c3ccccc3)C2)nc2c1nnn2Cc1cccc(Cl)c1` (configuration not stated) are 2.59 µM (active) and 7.14%.
The corresponding values for `O=C(CCc1nnc2n(Cc3ccc(F)cc3)c(=O)c3ccccc3n12)N1CCN(c2ccccn2)CC1` are 13 µM (active) and -18.8%.
Take `CCc1cccc(NS(=O)(=O)c2ccc(-n3cccn3)cc2)c1`: the Potency entry was “inactive” and the cell number change came to 18.7%.
The corresponding values for `Cc1cc(NC(=O)c2ccc(C)c([N+](=O)[O-])c2)no1` are “inactive” and 0.478%.
As to `CC(=O)N1CCN(c2nc3ccc([N+](=O)[O-])cc3s2)CC1`, the Potency result was “inactive” and the cell number change is -3.82%.
As to `O=c1c2cnn(-c3ccccc3)c2ncn1Cc1ccco1`, the Potency is 32.6 µM (active) and the cell number change was 1.65%.
Consider `Cc1c(C)c2ccc(OCC(=O)Nc3ccccn3)c(C)c2oc1=O`, for which the Potency result is “inactive” and the cell number change amounted to 15.9%.
Regarding `CSc1ccccc1OCc1cc(C(=O)NCCN2CCCc3ccccc32)no1`, the Potency result is “inactive”.
Consider `CCN1C(=O)[C@H]2[C@@H](c3ccc(-c4ccc(OC)cc4)c(OC)c3)N3CCCC[C@@]3(C(=O)OC)[C@H]2C1=O`, for which the Potency is 5.8 µM (active) and the cell number change was -0.765%.
The corresponding values for `CC1(C)C(C=C(Cl)Cl)C1C(=O)N(Cc1ccc(Cl)cc1)C1CCS(=O)(=O)C1` (configuration not stated) are 8.2 µM (active) and -12%.
Consider `Cc1ccc(-n2cc(S(=O)(=O)c3ccc(C)cc3)[nH]c2=O)cc1`, for which the Potency entry was “inactive” and the cell number change is 12.8%.
The corresponding values for `CCN1CCN(S(=O)(=O)Cc2ccccc2Cl)CC1` are “inactive” and -8.44%.
Regarding `COC(=O)C1Cc2c([nH]c3ccccc23)CN1C(C)=O` (configuration not stated), the Potency result is “inactive” and the cell number change amounted to 2.42%.
Regarding `COc1cc(/C=C/C(=O)OCC(=O)N2CC3(C)CC2CC(C)(C)C3)ccc1O` (configuration not stated), the Potency was 0.651 µM (active) and the cell number change was 18.4%.
Take `Cc1cc(C(=O)N/N=C/c2c(CO)cnc(C)c2O)c2ccccc2n1`: the Potency is 5.17 µM (active) and the cell number change was -19.9%.
Consider `O=C(Nc1ccccc1N1CCCCC1)c1ccc(Cl)cc1`, for which the Potency result was “inactive” and the cell number change came out at 12%.
The corresponding values for `CCOc1ccc(-n2c(=O)cc(N3CCN(c4ccc(F)cc4)CC3)[nH]c2=O)cc1` are “inactive” and 10.6%.
`Cn1cc(S(=O)(=O)N2CCOCC2)cc1C(=O)Nc1cccc(Cl)c1`: the Potency is 7.31 µM (active) and the cell number change is -6.63%.
Turning to `Cc1cc(NC(=O)COC(=O)CSc2nc3cc(Cl)ccc3n2Cc2ccccc2)no1`, the Potency result is “inactive” and the cell number change is -15.1%.
As for `Clc1ccc(OCc2nc(-c3ccncc3)no2)c(Cl)c1`, the Potency result was “inactive”.
In the case of `COc1ccc(C/C(N)=N/n2cnnc2)cc1Cl`, the Potency entry was “inactive”.
Turning to `CC(=O)c1ccc(S(=O)(=O)N2CCN(CC(=O)Nc3ccc(Cl)c([N+](=O)[O-])c3)CC2)cc1`, the Potency was 29.1 µM (active) and the cell number change is -15.2%.
For the compound `CCOc1ccc(C(=O)COC(=O)c2nn(CC)c(=O)c3ccccc23)cc1`, the Potency entry is “inactive” and the cell number change is 18.9%.
For `Cc1c(C(=O)OCC(=O)NCc2ccco2)oc2ccccc12`, the Potency result is “inactive” and the cell number change was determined as -15.4%.
The corresponding values for `O=C(Nc1nc(-c2ccccn2)cs1)c1ccco1` are “inactive” and -10.5%.
Turning to `Cc1ccc(C2NC(c3ccc(C)cc3)C([N+](=O)[O-])C(C)(C)C2[N+](=O)[O-])cc1` (configuration not stated), the Potency result is “inactive” and the cell number change was -8.86%.
